Laboratory results published in PubChem BioAssay (EPA / NIEHS).
Several values for one entry are separate records, joined by “and”; a condition that tells them apart may be missing. Identical values can stand only once. Results filed as inconclusive are left out. A structure can be active in one record and inactive in another. Activity calls are given as the source filed them. The calls were made as follows, unless noted: active = hit-call score of the fitted dose curve at least 0.9, where 1 is the maximum; inconclusive = response in the unintended direction; inactive = score below 0.9.

How the values were obtained:
[1] = Tanguay_ZF_120hpf_AXIS_legacy: (Legacy) Oregon State University Tanguay Lab 120 Hour Post-fertilization zebrafish Assay for Body Axis Malformation (AID 2283635);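 as to AC50: potency for an increased fraction of larvae scored with body axis malformation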
Summary of the method: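 Chorion is removed with pronase at 4 hpf, then single 6 hpf embryos are dosed (final DMSO 0.64%) and held statically at 28C in sealed, foil-covered plates. At 120 hpf body axis malformation is recorded as present or absent.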

[2] = Tanguay_ZF_120hpf_EYE_legacy: (Legacy) Oregon State University Tanguay Lab 120 Hour Post-fertilization zebrafish Assay for Eye Malformation (AID 2283636)
Summary of the method: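 Read-out is binary presence or absence of eye malformation, scored by brightfield microscopy at 120 hpf. Single larvae were exposed from 6 hpf in embryo medium containing 0.64% DMSO, with DMSO as baseline.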

[3] = Tanguay_ZF_120hpf_SNOU_legacy: (Legacy) Oregon State University Tanguay Lab 120 Hour Post-fertilization zebrafish Assay for Snout Malformation (AID 2283637)
Summary of the method: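 Snout malformation read as a yes/no call on brightfield images of 120 hpf larvae (Tropical 5D strain). Static exposure began at 6 hpf on dechorionated embryos in 0.64% DMSO, with gain of signal analysed versus DMSO controls.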

[4] = Tanguay_ZF_120hpf_JAW_legacy: (Legacy) Oregon State University Tanguay Lab 120 Hour Post-fertilization zebrafish Assay for Jaw Malformation (AID 2283638);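 as to AC50: active means more embryos with jaw malformation than DMSO controls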
Summary of the method: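 Steps: dechorionate 4 hpf embryos (pronase); plate 1/well at 6 hpf; add test chemical, 0.64% DMSO final; seal, cover, hold at 28C statically to 120 hpf; score jaw defect presence/absence microscopically. Dead embryos not scored.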

[5] = Tanguay_ZF_120hpf_OTIC_legacy: (Legacy) Oregon State University Tanguay Lab 120 Hour Post-fertilization zebrafish Assay for Otic Vesicle Malformation (AID 2283639)
Summary of the method: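 Tropical 5D wild-type zebrafish embryos statically exposed in 0.64% DMSO at 28C until 120 hpf; 5uM trimethyltin chloride as positive control. Otic vesicle malformation scored present/absent by brightfield; dead embryos not scored; gain fitted versus DMSO.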

[6] = Tanguay_ZF_120hpf_PE_legacy: (Legacy) Oregon State University Tanguay Lab 120 Hour Post-fertilization zebrafish Assay for Pericardial Edema (AID 2283640);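 as to AC50: potency for increased incidence of pericardial edema versus DMSO baseline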
Summary of the method: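 Embryos from wild-type 5D adults were staged, then dosed in 0.64% DMSO. They were kept sealed in the dark at 28C until 120 hpf. Pericardial edema was then recorded as present or absent.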

[7] = Tanguay_ZF_120hpf_BRAI_legacy: (Legacy) Oregon State University Tanguay Lab 120 Hour Post-fertilization zebrafish Assay for Brain Malformation (AID 2283641)
Summary of the method: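 Wild-type 5D larvae, static waterborne exposure to 120 hpf, 28C, 0.64% v/v DMSO. Brightfield scoring of brain defects, binary; dead embryos excluded. Positive ctrl 5uM trimethyltin chloride.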

[8] = Tanguay_ZF_120hpf_SOMI_legacy: (Legacy) Oregon State University Tanguay Lab 120 Hour Post-fertilization zebrafish Assay for Somite Malformation (AID 2283647)
Summary of the method: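 Read-out: presence or absence of somite malformation in 120 hpf larvae, gain-of-signal relative to DMSO baseline. Embryos lacked chorion (pronase, 4 hpf) and were exposed statically from 6 hpf at 28C; dead larvae not scored.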

[9] = Tanguay_ZF_120hpf_PFIN_legacy: (Legacy) Oregon State University Tanguay Lab 120 Hour Post-fertilization zebrafish Assay for Pectoral Fin Malformation (AID 2283648);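 also: each larva judged yes or no for fin defect by brightfield with dead larvae skipped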
Summary of the method: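 5D WT zebrafish; pronase dechorionation 4 hpf; 1 embryo/well at 6 hpf; static exposure to 120 hpf, 28C, sealed, foil-covered; final DMSO 0.64% v/v; 5 uM trimethyltin chloride positive control; fin defect scored yes/no.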

[10] = Tanguay_ZF_120hpf_CFIN_legacy: (Legacy) Oregon State University Tanguay Lab 120 Hour Post-fertilization zebrafish Assay for Caudal Fin Malformation (AID 2283649)
Summary of the method: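 Binary presence or absence of caudal fin malformation at 120 hpf, read by brightfield microscopy, with DMSO as baseline. Larvae came from 5D wild-type embryos exposed statically from 6 hpf at 28C after pronase dechorionation.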

[11] = Tanguay_ZF_120hpf_PIG_legacy: (Legacy) Oregon State University Tanguay Lab 120 Hour Post-fertilization zebrafish Assay for Pigmentation Malformation (AID 2283650)
Summary of the method: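 Pronase dechorionation at 4 hpf; embryos plated at 6 hpf, one per well; static exposure, sealed and foil-covered, 28C, to 120 hpf; pigmentation read by brightfield, binary; DMSO 0.64% baseline, 5uM trimethyltin chloride positive control.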

[12] = Tanguay_ZF_120hpf_CIRC_legacy: (Legacy) Oregon State University Tanguay Lab 120 Hour Post-fertilization zebrafish Assay for Circulatory Malformation (AID 2283651)
Summary of the method: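 Dechorionated wild-type 5D zebrafish embryos, one per well, statically exposed from 6 to 120 hpf at 28C with 0.64% DMSO; circulatory malformation scored present/absent by brightfield microscopy at 120 hpf, dead embryos excluded.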

[13] = Tanguay_ZF_120hpf_NC_legacy: (Legacy) Oregon State University Tanguay Lab 120 Hour Post-fertilization zebrafish Assay for Notochord and Tail Malformation (AID 2283656)
Summary of the method: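 Dechorionated Tropical 5D wild-type zebrafish embryos, one per well from 6 hpf, statically exposed to 120 hpf at 28C in 0.64% DMSO final. Notochord distortion scored present/absent by brightfield; dead embryos excluded.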

[14] = Tanguay_ZF_120hpf_SWIM_legacy: (Legacy) Oregon State University Tanguay Lab 120 Hour Post-fertilization zebrafish Assay for Swim Bladder Malformation (AID 2283654);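 also: swim bladder malformation in each larva scored yes or no under brightfield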
Summary of the method: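 Embryos lacking chorions were exposed individually and statically to test chemical from 6 to 120 hpf at 28C, with 0.64% DMSO as vehicle. At 120 hpf, swim bladder malformation was recorded as present or absent by brightfield microscopy.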

[15] = read-out: solute carrier (SLC22A6), SLC22A6 (gene 9356); assay: LTEA_HepaRG_SLC22A6: Life Technologies and Expression Analysis (LTEA) Assay for solute carrier (SLC22A6) using HepaRG (AID 2283653; active = hit-call score of the fitted dose curve at least 0.9, where 1 is the maximum; inactive = score below 0.9); conditions: mRNA level, 48 h; actives raise or lower the signal
Summary of the method: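 Read-out is SLC22A6 transcript level by qRT-PCR, normalised to three housekeeping genes and fitted for gain or loss relative to 0.5% DMSO vehicle. Human HepaRG cells received chemicals at up to 100 uM for 48 h.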

[16] = read-out: solute carrier (SLC10A1), SLC10A1 (gene 6554); assay: LTEA_HepaRG_SLC10A1: Life Technologies and Expression Analysis (LTEA) Assay for solute carrier (SLC10A1) using HepaRG (AID 2283657; active = hit-call score of the fitted dose curve at least 0.9, where 1 is the maximum; inactive = score below 0.9); conditions: mRNA level, 48 h; actives raise or lower the signal
Summary of the method: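 Transcript levels were measured by qRT-PCR after human HepaRG cells received test chemical for 48 hours, up to 100 uM in half-log dilutions. Values come from bidirectional concentration-response fitting relative to 0.5% DMSO vehicle.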

[17] = read-out: matrix metalloproteinase-1 (MMP1), MMP1 (gene 4312); assay: LTEA_HepaRG_MMP1: Life Technologies and Expression Analysis (LTEA) Assay for matrix metalloproteinase-1 (MMP1) using HepaRG (AID 2283658; active = hit-call score of the fitted dose curve at least 0.9, where 1 is the maximum; inactive = score below 0.9); conditions: mRNA level, 48 h; actives raise or lower the signal
Summary of the method: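 HepaRG, ~100,000 cells/well, 48 h pre-culture; serum-free induction medium; test chemical 8 conc (max 100 uM, half-log), duplicate, 48 h; 0.5% DMSO; qRT-PCR MMP1, housekeeping-normalized; gain/loss fit vs DMSO.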

[18] = Tanguay_ZF_120hpf_TRUN_legacy: (Legacy) Oregon State University Tanguay Lab 120 Hour Post-fertilization zebrafish Assay for Truncated Body (AID 2283655)
Summary of the method: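 Truncated body is recorded as a binary endpoint at 120 hpf by brightfield imaging of wild-type 5D larvae. Exposure runs statically from 6 hpf at 28C with 0.64% DMSO; embryos dying earlier are not scored.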

Measured: AC50

O=C(Nc1ccccc1)Nc1cnns1
not listed: [14] | [15] | [16] | [17] | [18]
inactive: all other assays above

O=S1OCC2C(CO1)C1(Cl)C(Cl)=C(Cl)C2(Cl)C1(Cl)Cl (centres undefined)
not listed: [13] | [15] | [16] | [17] | [18]
inactive: all other assays above

N#Cc1c(Cl)c(Cl)c(Cl)c(C#N)c1Cl
active: [16] 27.8 µM | [17] 13.3 µM
not listed: [18]
inactive: all other assays above

Oc1ccc(Cl)cc1Cc1ccccc1
not listed: [15] | [16] | [17]
inactive: all other assays above

COc1nn(CSP(=S)(OC)OC)c(=O)s1
not listed: [12] | [15] | [16] | [17] | [18]
inactive: all other assays above

CC(C)(C)C(O)C(Oc1ccc(Cl)cc1)n1cncn1 (centres undefined)
inactive: [3] | [4] | [8] | [10] | [11] | [12] | [14] | [13]
active: [1] 40.7 µM and 31.9 µM and 48.1 µM | [2] 43.8 µM and 32.4 µM and 39.9 µM | [3] 33.7 µM and 47.3 µM | [4] 32 µM and 51.8 µM | [5] 46.2 µM and 33 µM and 45.3 µM | [6] 47.5 µM and 32.6 µM and 43.3 µM | [7] 49.8 µM and 33.6 µM and 48.3 µM | [8] 46 µM | [9] 47.2 µM and 33.2 µM and 39.7 µM | [10] 40.7 µM | [11] 44.2 µM and 47.8 µM | [12] 40.6 µM | [14] 47.1 µM

C#CCN1C(=O)COc2cc(F)c(N3C(=O)C4=C(CCCC4)C3=O)cc21
not listed: [15] | [16] | [17] | [18]
inactive: all other assays above

CC[C@H](C)[C@H]1O[C@]2(C=C[C@@H]1C)C[C@@H]1C[C@@H](C/C=C(\C)[C@@H](O[C@H]3C[C@H](OC)[C@@H](O[C@H]4C[C@H](OC)[C@@H](O)[C@H](C)O4)[C@H](C)O3)[C@@H](C)/C=C/C=C3\CO[C@@H]4[C@H](O)C(C)=C[C@@H](C(=O)O1)[C@]34O)O2 (tested in a mixture with another compound)
active: [1] 8.9 µM | [3] 934 nM | [6] 808 nM | [7] 15.6 µM
not listed: [15] | [16] | [17] | [18]
inactive: all other assays above

CCCN(CCOc1c(Cl)cc(Cl)cc1Cl)C(=O)n1ccnc1
active: [16] 35.9 µM | [17] 69.2 µM
not listed: [18]
inactive: all other assays above

CC(C)(C)C(O)/C(=C\c1ccc(Cl)cc1Cl)n1cncn1 (centres undefined)
active: [1] 70.7 µM | [2] 37.4 µM | [3] 30900 nM | [4] 25 µM | [5] 11.6 µM | [6] 42400 nM | [7] 8.24 µM | [9] 42.5 µM
inactive: [8] | [11] | [12] | [14]
